Compound activity (PubChem BioAssay)
C diff growth = C. difficile growth inhibition; growth activity, negative = inhibition, % at 16 µg/mL (by protocol); AID 1259249; Clostridium difficile clinical isolate growth, OD600, 24 h; hits give low values; 86,000 tested, 0.25% active;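 active means mean growth activity at or below -80% and every replicate also at or below -80%; inconclusive means mean at or below -80% but some replicate above -80%; inactive means mean growth activity above -80%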;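 further: 0% = DMSO wells and -100% = levofloxacin 16 µg/mL wells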
T cruzi growth-1 = T. cruzi proliferation inhibition; T. cruzi beta-gal in NIH3T3, GalScreen luminescence, 90 h; inhibition, % at 8.34 µM; 77,000 tested, 5.9% active; AID 624255;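 active means mean inhibition above about 93%, with at least 55% of replicates each passing it, limit read from the data, passing the limit was not always enough; inconclusive means only one of those two conditions holds; inactive means neither condition holds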
Pf Dd2 growth = blocks growth of Plasmodium falciparum Dd2 parasites; P. falciparum Dd2 growth, SYBR Green, 72 h; hits give low values; activity change, % at 10 µM; 94,000 tested, 2.3% active; in the data active means activity change below about -80%; inconclusive means no clear call, values can overlap the other calls
T cruzi growth-2 = inhibitors of T. cruzi proliferation; inhibition, % at 8.35 µM; 5,600 tested, 72% active; T. cruzi beta-gal in NIH3T3, GalScreen luminescence, 90 h; shares compounds with T cruzi growth-1;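 active means mean replicate inhibition above about 95% and at least 55% of replicates individually reaching it, limit read from the data; inconclusive means only one of the two criteria is met; inactive means neither criterion is met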
T cruzi growth-3 = blocks T. cruzi growth in NIH3T3 host cells; inhibition, % at 2.09 µM; 5,600 tested, 21% active; shares compounds with T cruzi growth-1; T. cruzi beta-gal in NIH3T3, GalScreen luminescence, 90 h;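 active means mean inhibition above about 95%, with at least 55% of replicates also reaching it, limit read from the data; inconclusive means meets just one of the two conditions; inactive means meets neither condition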;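 further: plate controls were neutral control median for no effect and positive control median for full effect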
NIH3T3 tox = cytotoxicity in mouse NIH/3T3 fibroblasts. shares compounds with T cruzi growth-1. NIH/3T3 viability, CellTiter-Glo ATP luminescence, 90 h. cytotoxicity (signal decrease), % at 8.35 µM. 5,600 tested, 14% active. AID 651742;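 active means mean signal decrease across replicates above about 35% based on untreated-well scatter, with enough replicates individually passing, limit read from the data; inconclusive means no rule stated though some were filed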;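 further: 0% = median of neutral control wells and 100% = median of positive control wells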
3T3 cytotox 2 = cytotoxicity in mouse NIH/3T3 fibroblasts. shares compounds with T cruzi growth-1. NIH/3T3 viability, CellTiter-Glo ATP luminescence, 90 h. inhibition, % at 24.9 µM. 5,600 tested, 56% active. AID 651744;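 active means mean loss of cell viability signal at or above a set limit, and enough replicates individually reaching it; inconclusive means meets only the mean limit or only the replicate share; inactive means meets neither condition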;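 further: 0% = median of neutral control wells and 100% = median of positive control wells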
Active calls of the source: *; ? = inconclusive; . = no result given; ! = repeats disagree. A selection: hits, their analogues and other compounds. The true share with any hit is near 6.7%.

SMILES	C diff growth	T cruzi growth-1	Pf Dd2 growth	T cruzi growth-2	T cruzi growth-3	NIH3T3 tox	3T3 cytotox 2
CCC(=O)N1CCCCN2[C@H](CO)[C@H](c3ccc(C#Cc4cccnc4)cc3)[C@@H]2C1	-7	87	0	.	.	.	.
O=C(Nc1cc(F)ccc1F)N1CC(=O)N2[C@H](CO)[C@H](c3ccc(-c4cccnc4)cc3)[C@H]2C1	0	.	9	.	.	.	.
CCCN(C)C[C@H]1Oc2cc(C3=CCCC3)ccc2S(=O)(=O)N([C@@H](C)CO)C[C@@H]1C	.	58	-44	.	.	.	.
CCCNC(=O)Nc1ccc2c(c1)OC[C@@H](C)N(Cc1cccnc1)C[C@H](C)[C@@H](OC)CN(C)C2=O	.	-17	-12	.	.	.	.
CN(C)C(=O)c1cccc(-c2ccc([C@H]3[C@@H](CO)N(C(=O)C4CCC4)[C@H]3C#N)cc2)c1	-5	104*	-52	72	32	11	10
CC(C)C#Cc1ccc2c(c1)O[C@@H](CN(C)C(=O)C1CCCCC1)[C@H](C)CN([C@H](C)CO)S2(=O)=O	43	104*	-83*	103*	85	?	105*
COc1ccc(NC(=O)Nc2ccc3c(c2)C(=O)N([C@H](C)CO)C[C@@H](C)[C@@H](CN(C)S(=O)(=O)c2ccc(Cl)cc2)OCCCC[C@H](C)O3)cc1	-1	72	-79	.	.	.	.
C[C@@H]1CN([C@@H](C)CO)S(=O)(=O)c2ccc(-c3ccc(C(=O)N(C)C)cc3)cc2O[C@@H]1CN(C)Cc1ccc2c(c1)OCO2	3	?	-48	90	81	26	92*
Cc1ccc(S(=O)(=O)N(C)C[C@H]2OCCCC[C@@H](C)Oc3ccc(NC(=O)NC(C)C)cc3C(=O)N([C@H](C)CO)C[C@@H]2C)cc1	-12	-58	-34	.	.	.	.
COc1ccc(NC(=O)N(C)C[C@@H]2Oc3ccc(NS(=O)(=O)c4c(C)noc4C)cc3CC(=O)N([C@@H](C)CO)C[C@H]2C)cc1	-2	-10	-35	.	.	.	.
C[C@@H]1CN([C@H](C)CO)C(=O)c2cccc(NC(=O)c3ccncc3)c2O[C@H]1CN(C)C(=O)Nc1ccc(F)cc1	0	29	8	.	.	.	.
C[C@H](CO)N1C[C@H](C)[C@H](CN(C)C(=O)Nc2ccccc2)Oc2cc(C#Cc3ccccc3)ccc2S1(=O)=O	-19	118*	-70	107*	81	21	14
COCC#Cc1ccc([C@@H]2[C@@H](CO)N3CCCCN(S(=O)(=O)c4ccc(OC)cc4)C[C@@H]23)cc1	-4	72	-51	.	.	.	.
C[C@@H]1CN([C@H](C)CO)C(=O)c2cc(NC(=O)CCN3CCOCC3)ccc2O[C@@H]1CN(C)Cc1ccc(Oc2ccccc2)cc1	-7	47	3	.	.	.	.
CN1c2ccc(-c3ccc(F)cc3)cc2[C@H]2[C@H](CCN2C(=O)c2ccncc2)[C@@H]1CO	-8	?	1	110*	46	4	?
O=C(C[C@@H]1C[C@@H]2c3cc(NC(=O)C4CCC4)ccc3O[C@@H]2[C@H](CO)O1)NCc1cccc(F)c1	.	1	-13	.	.	.	.
O=C(Nc1ccc2c(c1)[C@@H]1C[C@H](CC(=O)N3CCc4ccccc4C3)O[C@H](CO)[C@@H]1O2)C1CCOCC1	-3	-27	22	.	.	.	.
CCCC#Cc1ccc2c(c1)O[C@@H](CN(C)C(=O)c1ccncc1)[C@H](C)CN([C@@H](C)CO)S2(=O)=O	3	87	23	.	.	.	.
Cc1ccc(S(=O)(=O)N(C)C[C@@H]2Oc3ccc(NC(=O)Cc4cn(C)c5ccccc45)cc3C(=O)N([C@@H](C)CO)C[C@H]2C)cc1	7	63	-57	.	.	.	.
O=C(C[C@@H]1C=C[C@H](NS(=O)(=O)c2ccc(F)cc2)[C@H](CO)O1)NCCN1CCCCC1	-2	27	-4	.	.	.	.
COc1ccc(S(=O)(=O)Nc2ccc3c(c2)C(=O)N([C@H](C)CO)C[C@@H](C)[C@H](CN(C)S(=O)(=O)c2ccc(F)cc2)OCCCC[C@@H](C)O3)cc1	4	105*	-69	105*	59	11	13
CN(C)CC#Cc1ccc([C@H]2[C@H](CO)N3C(=O)CN(C(=O)Cc4ccccc4)C[C@@H]23)cc1	-5	.	23	.	.	.	.
CCC(=O)N(C)C[C@H]1[C@H](c2ccc(-c3cccnc3)cc2)[C@@H](CO)N1C(C)=O	-7	55	9	.	.	.	.
